# In paper doi:10.1101/2024.03.05.583629:
# Target: pT7_6His-AlfaTag-HOXD13 (human, UniProt P35453 263-343)
# Experiment: PADIT-seq
# Details: dsDNA, one strand shown
# pT7_6His-AlfaTag-HOXD13, sequence (P35453 263-343): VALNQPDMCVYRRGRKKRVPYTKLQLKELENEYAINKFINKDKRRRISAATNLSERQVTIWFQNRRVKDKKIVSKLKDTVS
row,Sequence,binding signal
1,CTCGAGGATATCAAGATCTGGCCTCGGCTAGTTAAAAGGAACCTCTAGCTAGCCGACTCACTATAGGGATAATCGCCCTGAGCAAAGACC,2.53 ± 0.0756 log2FC
2,CTCGAGGATATCAAGATCTGGCCTCGGCGTTTTAATCGGAACCTCTAGCTAGCCGACTCACTATAGGGATAATCGCCCTGAGCAAAGACC,0.636 ± 0.0931 log2FC
3,CTCGAGGATATCAAGATCTGGCCTCGGCGTTTTACCTGGAACCTCTAGCTAGCCGACTCACTATAGGGATAATCGCCCTGAGCAAAGACC,-0.352 ± 0.118 log2FC
4,CTCGAGGATATCAAGATCTGGCCTCGGCCCGCTAAAAGGAACCTCTAGCTAGCCGACTCACTATAGGGATAATCGCCCTGAGCAAAGACC,-0.398 ± 0.11 log2FC
5,CTCGAGGATATCAAGATCTGGCCTCGGCGATTTAAAAGGAACCTCTAGCTAGCCGACTCACTATAGGGATAATCGCCCTGAGCAAAGACC,2.1 ± 0.071 log2FC
6,CTCGAGGATATCAAGATCTGGCCTCGGCGCTATAAAAGGAACCTCTAGCTAGCCGACTCACTATAGGGATAATCGCCCTGAGCAAAGACC,2.83 ± 0.0721 log2FC
7,CTCGAGGATATCAAGATCTGGCCTCGGCTTTTTAGTAGGAACCTCTAGCTAGCCGACTCACTATAGGGATAATCGCCCTGAGCAAAGACC,1.62 ± 0.0952 log2FC
8,CTCGAGGATATCAAGATCTGGCCTCGGCGGCGTAAAAGGAACCTCTAGCTAGCCGACTCACTATAGGGATAATCGCCCTGAGCAAAGACC,0.246 ± 0.0968 log2FC
9,CTCGAGGATATCAAGATCTGGCCTCGGCCTTTTACCCGGAACCTCTAGCTAGCCGACTCACTATAGGGATAATCGCCCTGAGCAAAGACC,-0.00238 ± 0.0891 log2FC
10,CTCGAGGATATCAAGATCTGGCCTCGGCTTTTTATTGGGAACCTCTAGCTAGCCGACTCACTATAGGGATAATCGCCCTGAGCAAAGACC,3.26 ± 0.0862 log2FC
11,CTCGAGGATATCAAGATCTGGCCTCGGCCGCATCCGCGGAACCTCTAGCTAGCCGACTCACTATAGGGATAATCGCCCTGAGCAAAGACC,-0.957 ± 0.122 log2FC
12,CTCGAGGATATCAAGATCTGGCCTCGGCATTTTATCAGGAACCTCTAGCTAGCCGACTCACTATAGGGATAATCGCCCTGAGCAAAGACC,2.32 ± 0.0735 log2FC
13,CTCGAGGATATCAAGATCTGGCCTCGGCAATATAAAAGGAACCTCTAGCTAGCCGACTCACTATAGGGATAATCGCCCTGAGCAAAGACC,2.41 ± 0.0826 log2FC
14,CTCGAGGATATCAAGATCTGGCCTCGGCATTTTAAGGGGAACCTCTAGCTAGCCGACTCACTATAGGGATAATCGCCCTGAGCAAAGACC,1.95 ± 0.0802 log2FC
15,CTCGAGGATATCAAGATCTGGCCTCGGCTTCCTAAAAGGAACCTCTAGCTAGCCGACTCACTATAGGGATAATCGCCCTGAGCAAAGACC,-0.635 ± 0.152 log2FC
16,CTCGAGGATATCAAGATCTGGCCTCGGCTTTTTAGATGGAACCTCTAGCTAGCCGACTCACTATAGGGATAATCGCCCTGAGCAAAGACC,0.28 ± 0.11 log2FC
17,CTCGAGGATATCAAGATCTGGCCTCGGCTTTTTAATCGGAACCTCTAGCTAGCCGACTCACTATAGGGATAATCGCCCTGAGCAAAGACC,1.1 ± 0.0911 log2FC
18,CTCGAGGATATCAAGATCTGGCCTCGGCGCGCTAAAAGGAACCTCTAGCTAGCCGACTCACTATAGGGATAATCGCCCTGAGCAAAGACC,-0.366 ± 0.0916 log2FC
19,CTCGAGGATATCAAGATCTGGCCTCGGCCGGCTAAAAGGAACCTCTAGCTAGCCGACTCACTATAGGGATAATCGCCCTGAGCAAAGACC,-0.621 ± 0.107 log2FC
20,CTCGAGGATATCAAGATCTGGCCTCGGCCTTTTAAAGGGAACCTCTAGCTAGCCGACTCACTATAGGGATAATCGCCCTGAGCAAAGACC,2.37 ± 0.0692 log2FC

row,Sequence,binding signal
1,CTCGAGGATATCAAGATCTGGCCTCGGCATTTTAGAAGGAACCTCTAGCTAGCCGACTCACTATAGGGATAATCGCCCTGAGCAAAGACC,0.382 ± 0.0937 log2FC
2,CTCGAGGATATCAAGATCTGGCCTCGGCCGCCCAAATGGAACCTCTAGCTAGCCGACTCACTATAGGGATAATCGCCCTGAGCAAAGACC,-0.854 ± 0.128 log2FC
3,CTCGAGGATATCAAGATCTGGCCTCGGCTTTTTACTTGGAACCTCTAGCTAGCCGACTCACTATAGGGATAATCGCCCTGAGCAAAGACC,1.32 ± 0.0895 log2FC
4,CTCGAGGATATCAAGATCTGGCCTCGGCCGCCCAGCCGGAACCTCTAGCTAGCCGACTCACTATAGGGATAATCGCCCTGAGCAAAGACC,-0.832 ± 0.147 log2FC
5,CTCGAGGATATCAAGATCTGGCCTCGGCAACGTAAAAGGAACCTCTAGCTAGCCGACTCACTATAGGGATAATCGCCCTGAGCAAAGACC,0.751 ± 0.0928 log2FC
6,CTCGAGGATATCAAGATCTGGCCTCGGCGTTTTAACCGGAACCTCTAGCTAGCCGACTCACTATAGGGATAATCGCCCTGAGCAAAGACC,-0.0101 ± 0.0939 log2FC
7,CTCGAGGATATCAAGATCTGGCCTCGGCTTTTTAAAAGGAACCTCTAGCTAGCCGACTCACTATAGGGATAATCGCCCTGAGCAAAGACC,2.52 ± 0.0678 log2FC
8,CTCGAGGATATCAAGATCTGGCCTCGGCTATCCACGCGGAACCTCTAGCTAGCCGACTCACTATAGGGATAATCGCCCTGAGCAAAGACC,-1.03 ± 0.113 log2FC
9,CTCGAGGATATCAAGATCTGGCCTCGGCGGTCTAAAAGGAACCTCTAGCTAGCCGACTCACTATAGGGATAATCGCCCTGAGCAAAGACC,-0.664 ± 0.0879 log2FC
10,CTCGAGGATATCAAGATCTGGCCTCGGCCGCCCAGCGGGAACCTCTAGCTAGCCGACTCACTATAGGGATAATCGCCCTGAGCAAAGACC,-0.602 ± 0.194 log2FC
11,CTCGAGGATATCAAGATCTGGCCTCGGCTTTTTACTCGGAACCTCTAGCTAGCCGACTCACTATAGGGATAATCGCCCTGAGCAAAGACC,0.725 ± 0.0977 log2FC
12,CTCGAGGATATCAAGATCTGGCCTCGGCGCGCTTGCGGGAACCTCTAGCTAGCCGACTCACTATAGGGATAATCGCCCTGAGCAAAGACC,-0.651 ± 0.137 log2FC
13,CTCGAGGATATCAAGATCTGGCCTCGGCTGATGGGCGGGAACCTCTAGCTAGCCGACTCACTATAGGGATAATCGCCCTGAGCAAAGACC,-0.976 ± 0.109 log2FC
14,CTCGAGGATATCAAGATCTGGCCTCGGCCTTTTAGACGGAACCTCTAGCTAGCCGACTCACTATAGGGATAATCGCCCTGAGCAAAGACC,-0.199 ± 0.091 log2FC
15,CTCGAGGATATCAAGATCTGGCCTCGGCGGTGTAAAAGGAACCTCTAGCTAGCCGACTCACTATAGGGATAATCGCCCTGAGCAAAGACC,0.668 ± 0.0814 log2FC
16,CTCGAGGATATCAAGATCTGGCCTCGGCTTTTTAACTGGAACCTCTAGCTAGCCGACTCACTATAGGGATAATCGCCCTGAGCAAAGACC,1.56 ± 0.107 log2FC
17,CTCGAGGATATCAAGATCTGGCCTCGGCGTTTTACTAGGAACCTCTAGCTAGCCGACTCACTATAGGGATAATCGCCCTGAGCAAAGACC,2.96 ± 0.0769 log2FC
18,CTCGAGGATATCAAGATCTGGCCTCGGCTAACTAAAAGGAACCTCTAGCTAGCCGACTCACTATAGGGATAATCGCCCTGAGCAAAGACC,-0.24 ± 0.119 log2FC
19,CTCGAGGATATCAAGATCTGGCCTCGGCCGTCTAAAAGGAACCTCTAGCTAGCCGACTCACTATAGGGATAATCGCCCTGAGCAAAGACC,-0.577 ± 0.117 log2FC
